Compound activity: PubChem, National Center for Advancing Translational Sciences (NCATS)
Most compounds without a hit are left out; they make up all but 2.4% or so of the library.
D2 ag-1: activates the human D2 dopamine receptor; HEK293 T-REx D2 cells, calcium flux agonist mode; hit rate 0.53% among 340,000; AID 485358; activation, % at 2 µM;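 active = activation over 3 SD above normal in the single-dose calcium agonist read, cut at about 30% in these data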; note: 0% is about no effect
Target sequence (P14416 whole entry, looked up): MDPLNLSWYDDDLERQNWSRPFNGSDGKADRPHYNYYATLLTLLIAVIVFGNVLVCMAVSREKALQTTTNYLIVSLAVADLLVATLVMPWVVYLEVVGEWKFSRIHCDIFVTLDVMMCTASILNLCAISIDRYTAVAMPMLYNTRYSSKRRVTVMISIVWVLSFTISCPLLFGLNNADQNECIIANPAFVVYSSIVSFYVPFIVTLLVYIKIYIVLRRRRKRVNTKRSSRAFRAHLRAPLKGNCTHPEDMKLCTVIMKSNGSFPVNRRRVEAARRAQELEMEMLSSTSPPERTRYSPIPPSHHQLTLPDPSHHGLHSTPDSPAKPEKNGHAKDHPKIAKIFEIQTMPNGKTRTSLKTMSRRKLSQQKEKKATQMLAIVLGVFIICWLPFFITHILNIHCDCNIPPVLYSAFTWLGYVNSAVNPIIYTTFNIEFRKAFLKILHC
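HEK293 Trex D2 cells, tetracycline-induced, o/n 30 C 5% CO2; no-wash Ca dye, RT 30–90 min; 10-cycle baseline, 23 nl cpd added, kinetic Ca read 180 s; agonist hits = positive Ca response.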
D2 PAM-1: human D2 receptor positive allosteric modulation; DiscoveRx D2 beta-arrestin cells, luminescence, 90 min; 100% = 57 uM dopamine signal; potentiation, % (test concentration not listed); AID 624464; hit rate 0.23% among 360,000; in the data active = potentiation above about 50%; inconclusive = mostly about 30% to 49%
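D2 cells co-treated with compound plus 50 nM dopamine (EC20) for 90 min at 37 deg C to detect potentiation. Beta-arrestin recruitment was read as enzyme-fragment luminescence after 1 h at ambient temperature. Full response was set by 57 uM dopamine.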
D2 antag: antagonizes the human D2 dopamine receptor. inhibition, % at 10 µM. AID 485344. hit rate 2% among 340,000. HEK293 TREx D2 cells, calcium flux, dopamine EC80. P14416; in the data active = inhibition above about 30%; inactive = below that, where a call was filed; note: 0% is about no effect
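Cells plated overnight at 30 C with tetracycline; no-wash calcium dye, 30–90 min RT; 10 s baseline; compound pinned; 180 s read; EC80 dopamine added; another 180 s read.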
D2 ag-2: activates the human D2 dopamine receptor; P14416; DiscoveRx PathHunter D2 beta-arrestin, luminescence, 90 min; 100% = 57 uM dopamine signal; activation, % (test concentration not listed); hit rate 0.084% among 360,000; AID 624465; in the data active = activation above about 40%; inconclusive = between about 15% and that limit
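DiscoveRx PathHunter D2 beta-arrestin cells (2,100/well) attached overnight, then compound-stimulated 90 min at 37 C in HBSS/10 mM HEPES/0.1% Tween-20 buffer; beta-galactosidase complementation read by luminescence after 1 h at ambient temperature. Dopamine 57 uM final (EC100) as control.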
D2 PAM-2: positively modulates the human D2 dopamine receptor allosterically; HEK293 T-REx D2, calcium flux, EC20 dopamine potentiation; potentiation, % at 10 µM; hit rate 0.34% among 340,000;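 active = potentiation over 3 SD above the plate norm, cut at about 30% in these data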; note: 0% is about no effect
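Cells plated with tetracycline inducer and held overnight at 30 C; calcium dye loaded 30–90 min at room temperature; baseline taken, compound added and read 180 s; EC20 dopamine then added and read 180 s.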
* marks the source's active call; other numbers are inactive results.

`O=C(Nc1cccc(OC(F)(F)F)c1)c1cccc2c(-c3cccnc3)coc12` gave D2 PAM-1 -16 and D2 ag-2 10.
`Cc1ccc(Cl)cc1NC(=S)N(CCCN1CCN(C)CC1)Cc1cccs1` gave D2 ag-1 2, D2 PAM-1 -18, D2 antag 45*, D2 ag-2 -7 and D2 PAM-2 -30.
Screening CCOC(=O)c1c(C)[nH]c(C)c1C(=O)COC(=O)c1ccc(O)cc1 returned D2 ag-1 4, D2 PAM-1 -3, D2 antag -7, D2 ag-2 0 and D2 PAM-2 12.
`O=C(Nc1ccc2c(c1)OCO2)C1CCN(Cc2cc3c(cc2O)OCO3)CC1` gave D2 ag-1 -4, D2 PAM-1 -18, D2 antag 35*, D2 ag-2 -5 and D2 PAM-2 -16.
CCN(CCCNC(=O)c1cc2c(=O)[nH]c3ccc(C)cc3c2s1)c1ccc(C)cc1 was read as D2 ag-1 1 and D2 PAM-2 0.
For c1ccn2c(SCc3ccc4c(c3)OCCO4)nnc2c1 the results were D2 ag-1 0, D2 PAM-1 -4, D2 antag -5, D2 ag-2 -2 and D2 PAM-2 8.
Screening CCOC(=O)c1sc2nc(CSc3ccccc3)nc(N3CCC(C(N)=O)CC3)c2c1C returned D2 ag-1 0, D2 PAM-1 -2, D2 antag -7, D2 ag-2 2 and D2 PAM-2 12.
`CCOc1ccc2cc(S(=O)(=O)n3ccnc3C)ccc2c1` gave D2 ag-1 0, D2 PAM-1 -4, D2 antag -5, D2 ag-2 -3 and D2 PAM-2 37*.
Screening CCn1cc(C(=O)O)c(=O)c2cc(F)c(N3CCN(C(=S)NC(=O)c4ccccc4Br)CC3)cc21 returned D2 ag-1 -2, D2 PAM-1 -10, D2 antag 6, D2 ag-2 -2 and D2 PAM-2 31*.
CC1(NC(=O)c2ccccc2)CCN(CCc2cccs2)C1=O (stereo not drawn) was read as D2 PAM-1 -8, D2 ag-2 -3 and D2 PAM-2 -5.
For Cn1nnnc1Sc1ccc([N+](=O)[O-])cc1Cl the results were D2 ag-1 1, D2 PAM-1 19, D2 antag -18, D2 ag-2 7 and D2 PAM-2 2.
For CCCCCCNCc1ccc(Br)cc1 the results were D2 ag-1 0, D2 PAM-1 -27, D2 antag 30*, D2 ag-2 -2 and D2 PAM-2 -21.
For Cn1c(=O)c2c(ncn2CC(=O)N2CCCc3ccccc32)n(C)c1=O the results were D2 ag-1 0, D2 PAM-1 23, D2 antag 4, D2 ag-2 -4 and D2 PAM-2 -2.
`Cc1ccc(SCC(=O)OCC(=O)NCc2cccs2)cc1C` gave D2 ag-1 0, D2 PAM-1 -4, D2 antag -3, D2 ag-2 -6 and D2 PAM-2 7.
CC1CCN(CCCNC(=O)c2cc(Sc3ccc(F)cc3)nc3ccccc23)CC1 was read as D2 ag-1 -1.
`COc1ccc(Cl)cc1N(C(=O)c1ccco1)C(C(=O)NC1CCCC1)c1ccncc1` (stereo not drawn) gave D2 ag-1 0, D2 PAM-1 -3, D2 antag 39*, D2 ag-2 0 and D2 PAM-2 7.
`COc1ccc(C2/C=C\CN(C(=O)c3ccc(C)cc3)[C@H](Cc3ccccc3)C(=O)N2Cc2ccc(F)cc2)cc1` (stereo partly drawn) gave D2 ag-1 1, D2 PAM-1 -4, D2 antag 41*, D2 ag-2 -4 and D2 PAM-2 -3.
For Cc1cc(NC(=O)C2C3C(=O)N(CC4CCCO4)C(C(=O)NCc4ccccc4)C34C=CC2(C)O4)no1 (stereo not drawn) the results were D2 ag-1 1, D2 PAM-1 -5, D2 antag 33*, D2 ag-2 -2 and D2 PAM-2 6.
Screening C[C@H](CO)NC(=O)c1[nH]cnc1C(=O)Nc1cccc(Cl)c1 returned D2 ag-2 -2.
For O=C(O)c1cccnc1SCc1cccc(Cl)c1 the results were D2 ag-1 -1, D2 PAM-1 -29, D2 antag 45*, D2 ag-2 1 and D2 PAM-2 -22.
`CCc1ccccc1NC(=O)NC1CC2CCC(C1)N2Cc1ccco1` (stereo not drawn) gave D2 ag-1 0, D2 PAM-1 -33, D2 antag 32*, D2 ag-2 -4 and D2 PAM-2 -25.
For NNc1ncnc2c1cnn2-c1ccccc1 the results were D2 ag-1 0, D2 PAM-1 -7, D2 antag 31*, D2 ag-2 -4 and D2 PAM-2 6.
For CC(C)CCNC(=O)COc1ccc2c(c1)C(=O)CC(C)(C)O2 the results were D2 ag-1 0, D2 PAM-1 2, D2 antag 0, D2 ag-2 -2 and D2 PAM-2 -1.
`CC(=O)Nc1ccc(SCCN2CC[C@@H](O)CCC2=O)cc1` gave D2 ag-1 0, D2 PAM-1 0, D2 antag -11, D2 ag-2 -2 and D2 PAM-2 19.
Screening Cc1nn(-c2ccccc2)c(Cl)c1/C=N/NC(N)=O returned D2 ag-1 4, D2 PAM-1 -6, D2 antag 12, D2 ag-2 -2 and D2 PAM-2 -19.
CCOC(=O)N1N=C(CC)CC1(O)C(F)(F)F (stereo not drawn) was read as D2 ag-1 0, D2 PAM-1 -10, D2 antag 5, D2 ag-2 -3 and D2 PAM-2 38*.
`CC1CCCN(Cc2nc3c(c(=O)n(C)c(=O)n3C)n2Cc2ccc(Cl)cc2Cl)C1` (stereo not drawn) gave D2 ag-1 0 and D2 PAM-2 0.
Screening O=C(Nc1cc2c(cc1C(=O)c1ccccc1Br)OCCO2)c1ccccc1 returned D2 ag-1 0 and D2 PAM-2 -2.
For COc1cccc(-c2cc3c(-n4cccc4)ncnc3o2)c1 the results were D2 ag-1 -1, D2 PAM-1 -15, D2 antag 37*, D2 ag-2 -3 and D2 PAM-2 9.
CCOc1ccc(NS(=O)(=O)c2cc(NC(=O)CCS(=O)(=O)c3ccc(C)cc3)ccc2OC)cc1 was read as D2 ag-1 0, D2 PAM-1 -29, D2 antag 33*, D2 ag-2 0 and D2 PAM-2 -17.
For COc1ccc(S(=O)(=O)N2CCOCC2)cc1NC(=O)COc1ccccc1OC the results were D2 ag-1 0, D2 PAM-1 -3, D2 antag -40, D2 ag-2 0 and D2 PAM-2 2.
`Cc1cc2c([nH]c3ccccc32)c2c1OC(C)(C)C=C2` gave D2 ag-1 0, D2 PAM-1 -14, D2 antag 43*, D2 ag-2 15 and D2 PAM-2 14.
